Results as given in PubChem BioAssay (NCATS).
Results filed as inconclusive are left out. Calls of active or inactive are those of the source. Unless noted, calls come from the whole dose curve; as a rule, active = well fitted curve in the direction sought with a large enough effect; inconclusive = small, poorly fitted or top-dose-only effect, or another doubt; inactive = no such curve, though single readings can be large; an effect the other way counts as inactive or inconclusive.

Tests used:
[1] = target: T1, Tyrosine-protein phosphatase non-receptor type substrate 1 (Homo sapiens) + Leukocyte surface antigen CD47 (Homo sapiens) (UniProt P78324+Q08722); experiment: CD47-SIRPalpha protein protein interaction - HTRF assay qHTS validation (AID 1347058; active = well fitted curve in the direction sought with a large enough effect in the signal ratio, not every such curve was filed as active; the % refers to the signal ratio; note: series mostly up to about 38 µM)
T1 sequence (P78324 whole entry, looked up, the tested form may be a part): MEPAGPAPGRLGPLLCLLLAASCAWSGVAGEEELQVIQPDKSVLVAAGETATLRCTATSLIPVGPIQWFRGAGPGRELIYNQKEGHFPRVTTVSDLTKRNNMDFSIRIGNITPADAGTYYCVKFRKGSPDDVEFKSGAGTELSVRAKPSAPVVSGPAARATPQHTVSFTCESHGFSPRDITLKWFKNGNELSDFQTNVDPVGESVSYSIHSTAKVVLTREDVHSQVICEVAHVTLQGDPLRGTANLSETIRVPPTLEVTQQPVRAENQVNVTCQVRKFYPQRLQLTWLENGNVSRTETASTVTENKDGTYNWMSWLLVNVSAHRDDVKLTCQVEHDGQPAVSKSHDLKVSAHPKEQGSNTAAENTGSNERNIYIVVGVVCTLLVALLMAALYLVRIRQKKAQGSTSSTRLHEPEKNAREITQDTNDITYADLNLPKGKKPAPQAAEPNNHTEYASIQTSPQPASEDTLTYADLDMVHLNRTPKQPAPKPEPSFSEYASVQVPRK
T1 sequence (Q08722 whole entry, looked up, the tested form may be a part): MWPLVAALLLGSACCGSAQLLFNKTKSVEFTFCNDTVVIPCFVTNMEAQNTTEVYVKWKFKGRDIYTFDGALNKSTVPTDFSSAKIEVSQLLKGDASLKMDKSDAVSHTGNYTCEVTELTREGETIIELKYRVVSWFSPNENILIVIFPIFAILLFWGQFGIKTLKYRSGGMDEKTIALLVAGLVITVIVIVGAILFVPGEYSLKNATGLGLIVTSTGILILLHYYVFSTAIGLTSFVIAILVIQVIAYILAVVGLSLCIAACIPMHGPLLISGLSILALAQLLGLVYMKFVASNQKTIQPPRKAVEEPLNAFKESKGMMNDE
In short: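 TR-FRET read (Ch1/Ch2 ratio) of soluble extracellular CD47 and Avi-biotinylated SIRPalpha domains in PBS pH 7.4 with 0.05% IGEPAL; 7-point compound titration. Sequential 30 min room-temperature steps; non-biotinylated SIRPalpha as control inhibitor.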

[2] = target: T1, Tyrosine-protein phosphatase non-receptor type substrate 1 (Homo sapiens) + Leukocyte surface antigen CD47 (Homo sapiens); experiment: CD47-SIRPalpha protein protein interaction - Alpha assay qHTS validation (AID 1347059);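 note: bead proximity luminescence from CD47 binding SIRPalpha after compound preincubation with SIRPalpha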
In short: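 Soluble extracellular domains: Avi-tag biotinylated SIRPalpha (25 nM) preincubated 30 min RT with compound, then 6His-CD47 (12.5 nM) 30 min; Ni-NTA acceptor and streptavidin donor beads (10 ug/mL) 30 min, AlphaScreen read. PBS pH 7.4, 0.05% IGEPAL.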

[3] = target: Parathyroid hormone/parathyroid hormone-related peptide receptor (Homo sapiens) (UniProt Q03431); experiment: qHTS for PTHR1 Agonists: Optimization Screen against the NCGC LOPAC library (AID 1347079);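 note: GloSensor cAMP luminescence in HEK-293 GP2 cells expressing human PTHR1 with IBMX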
Sequence of Parathyroid hormone/parathyroid hormone-related peptide receptor (Homo sapiens) (Q03431 whole entry, looked up): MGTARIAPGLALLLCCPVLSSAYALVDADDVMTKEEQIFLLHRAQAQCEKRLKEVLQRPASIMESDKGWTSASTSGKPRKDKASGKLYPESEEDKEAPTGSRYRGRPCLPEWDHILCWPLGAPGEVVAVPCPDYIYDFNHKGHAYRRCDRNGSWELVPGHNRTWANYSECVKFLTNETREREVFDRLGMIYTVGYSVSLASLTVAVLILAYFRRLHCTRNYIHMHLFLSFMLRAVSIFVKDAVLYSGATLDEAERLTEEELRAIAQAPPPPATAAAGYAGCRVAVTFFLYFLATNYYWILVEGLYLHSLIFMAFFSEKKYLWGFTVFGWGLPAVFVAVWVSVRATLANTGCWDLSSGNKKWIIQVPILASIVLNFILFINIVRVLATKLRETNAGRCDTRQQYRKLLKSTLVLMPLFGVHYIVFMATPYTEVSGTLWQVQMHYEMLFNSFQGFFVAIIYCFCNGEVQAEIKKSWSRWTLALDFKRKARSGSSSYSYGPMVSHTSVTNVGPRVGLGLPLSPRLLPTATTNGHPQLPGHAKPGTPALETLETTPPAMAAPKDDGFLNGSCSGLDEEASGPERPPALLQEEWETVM
In short: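 Compounds were tested across a qHTS titration. PTHR1-expressing GP2 cells report cAMP rises via GloSensor luminescence after 1 hr compound exposure at 37C with IBMX present.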

[4] = qHTS of pediatric cancer cell lines to identify multiple opportunities for drug repurposing: Primary screen for TC32 cells (AID 1347089); note: nearly all actives have a fitted effect of over 60% in size
In short: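 Measured quantity: luminescence from CellTiter-Glo, reflecting metabolically active TC32 cells following 48 h of compound. Curves came straight from multi-point titrations, with 8 or 11 points in primary and 11 in confirmatory screening.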

[5] = qHTS of pediatric cancer cell lines to identify multiple opportunities for drug repurposing: Primary screen for DAOY cells (AID 1347090); note: series mostly up to about 46 µM; nearly all actives have a fitted effect of over 55% in size
In short: (§1)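 Eight- or eleven-point concentration series, 48 h treatment at 37 degrees C in growth media; readout CellTiter-Glo luminescence. Potency and efficacy were taken from the concentration-response curves.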

[6] = qHTS of pediatric cancer cell lines to identify multiple opportunities for drug repurposing: Primary screen for SJ-GBM2 cells (AID 1347091)
In short: as §1

[7] = qHTS of pediatric cancer cell lines to identify multiple opportunities for drug repurposing: Primary screen for A673 cells (AID 1347092); note: nearly all actives have a fitted effect of over 45% in size
In short: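 Cells are plated, rested 5 h, dosed by pintool, incubated 48 h, then lysed with CellTiter-Glo and read by luminescence. DMSO is the neutral control; bortezomib at 2.3 uM final is the positive control.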

[8] = qHTS of pediatric cancer cell lines to identify multiple opportunities for drug repurposing: Primary screen for SK-N-MC cells (AID 1347093); note: series mostly up to about 46 µM
In short: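 Metabolically active cells were quantified by ATP-dependent luminescence (CellTiter-Glo, 15 min at room temperature) following 48 h treatment. Cells had been plated at 500-1,000 per well and settled for 5 h beforehand.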

[9] = qHTS of pediatric cancer cell lines to identify multiple opportunities for drug repurposing: Primary screen for BT-37 cells (AID 1347094); note: series mostly up to about 57 µM
In short: (§2)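 Viability was measured as metabolically active cells after 48 hours of treatment, read by CellTiter-Glo luminescence. Compounds were tested at multiple final concentrations, giving concentration-response curves.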

[10] = qHTS of pediatric cancer cell lines to identify multiple opportunities for drug repurposing: Primary screen for NB-EBc1 cells (AID 1347095)
In short: as §2

[11] = qHTS of pediatric cancer cell lines to identify multiple opportunities for drug repurposing: Primary screen for U-2 OS cells (AID 1347096); note: nearly all actives have a fitted effect of over 50% in size
In short: (§3)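 Cells (500-1,000/well) in growth media were settled 5 h at 37 degrees C, then given compounds for 48 h. Viability was read as CellTiter-Glo luminescence. Primary runs used MIPE at 11 points (0.78 nM-46 µM) and NPC at 8 points (0.59 nM-46 µM); follow-ups used 11 points.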

[12] = qHTS of pediatric cancer cell lines to identify multiple opportunities for drug repurposing: Primary screen for Saos-2 cells (AID 1347097); note: nearly all actives have a fitted effect of over 40% in size
In short: as §2

[13] = qHTS of pediatric cancer cell lines to identify multiple opportunities for drug repurposing: Primary screen for SK-N-SH cells (AID 1347098);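 note: DMSO served as neutral control and bortezomib at 2.3 µM as positive control; nearly all actives have a fitted effect of over 65% in size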
In short: (§4)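 Cells (500-1,000/well) rested 5 h, then received compounds for 48 h; metabolically active cells were measured by CellTiter-Glo luminescence. Final concentrations spanned up to 46 µM (MIPE, 11-point) or 0.59 nM-46 µM (NPC, 8-point) in primary screens, 11-point in follow-ups.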

[14] = qHTS of pediatric cancer cell lines to identify multiple opportunities for drug repurposing: Primary screen for NB1643 cells (AID 1347099); note: nearly all actives have a fitted effect of over 50% in size
In short: as §2

[15] = qHTS of pediatric cancer cell lines to identify multiple opportunities for drug repurposing: Primary screen for LAN-5 cells (AID 1347100)
In short: as §3

[16] = qHTS of pediatric cancer cell lines to identify multiple opportunities for drug repurposing: Primary screen for BT-12 cells (AID 1347101); note: nearly all actives have a fitted effect of over 25% in size
In short: as §4

[17] = qHTS of pediatric cancer cell lines to identify multiple opportunities for drug repurposing: Primary screen for Rh18 cells (AID 1347102); note: nearly all actives have a fitted effect of over 65% in size
In short: as §3

[18] = qHTS of pediatric cancer cell lines to identify multiple opportunities for drug repurposing: Primary screen for OHS-50 cells (AID 1347103); note: nearly all actives have a fitted effect of over 40% in size
In short: as §4

[19] = qHTS of pediatric cancer cell lines to identify multiple opportunities for drug repurposing: Primary screen for RD cells (AID 1347104); note: nearly all actives have a fitted effect of over 55% in size
In short: as §2

[20] = qHTS of pediatric cancer cell lines to identify multiple opportunities for drug repurposing: Primary screen for MG 63 (6-TG R) cells (AID 1347105); note: nearly all actives have a fitted effect of over 50% in size
In short: as §2

Measured: outcome

CN1Cc2c(N)cccc2C(c2ccccc2)C1 (configuration not stated)
inactive: all assays above

CC(=O)OC(C)OC(=O)C(C)c1ccc(-c2ccccc2)c(F)c1 (configuration not stated)
not listed: [1] | [2] | [3]
inactive: all other assays above
